Screens from PubChem BioAssay.
Only some compounds are listed: those with a hit (about 4% of all), similar ones and a draw of the others.
HIF-2a inh: HIF-2a reporter inhibitors, primary screen, luminescence, 786-0 RCC cells. actives 0.72% (n = 360,000). 786-0 RCC cells HIF-2a reporter, luciferase luminescence, overnight. inhibition, % at 18.8 µM;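 active = inhibition of the luminescence signal of 40% or more relative to plate controls, in a single-dose primary screen at 18.75 µM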
TROY signal inh: inhibitors of TROY-driven NF-kB signaling, primary screen, Q293 LMP1-TROYcd cells, NF-kB luciferase, uHTS | Q293 LMP1-TROYcd NF-kB luciferase reporter, 4 h | inhibition, % at 10 µM | actives 0.98% (n = 360,000) | AID 1347056, 2019;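 active = compounds whose plate-normalised and pattern-corrected inhibition of the luciferase reporter signal at the single screening dose is 50% or more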
Peg3 prom inh: Peg3 promoter-driven luciferase inhibitors, primary screen, cell-based, HeLa, luciferase luminescence. inhibition, % at 20 µM. actives 1.7% (n = 360,000). HeLa PEG-Prom luciferase reporter, overnight;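 active = inhibition of at least 50% at 20 µM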
CF NFkB block: inhibitors of PAF-induced NF-kB signaling, primary screen, cell-based, GFP fluorescence, uHTS. KKLEB NF-kB-GFP reporter, GFP fluorescence overnight. AID 588850, 2011. inhibition, % at 5 µM. actives 0.86% (n = 360,000);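 active = at least 50% inhibition at 5 µM, scaled per plate between neutral and stimulator controls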;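 note: PAF is a Pseudomonas aeruginosa culture filtrate used as stimulus; plate controls were PAF-stimulated DMSO wells for no effect and unstimulated DMSO wells for full effect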
KKLEB tox: cytotoxicity in KKLEB CF airway cells, primary screen, cytotoxicity control for CF NF-kB inhibitor project, cell-based, uHTS, fluorescence assay plates; activity change (cytotoxicity), % at 5 µM; KKLEB CF airway cells viability, ATPlite luminescence, overnight; hits give low values; cells stimulated with P. aeruginosa culture filtrate; actives 0.36% (n = 360,000);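 active = corrected activity change at or below -50% at 5 µM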
TWEAK Fn14 block: inhibitors of TWEAK-Fn14 signaling, primary screen, luciferase reporter cells, uHTS | TWEAK-stimulated Fn14 reporter cells, luciferase luminescence, 8 h | inhibition, % at 10 µM | actives 2% (n = 360,000); in the data active = inhibition above about 50%
Numbers without * were called inactive; . = not tested or not shown.

SMILES | HIF-2a inh | TROY signal inh | Peg3 prom inh | CF NFkB block | KKLEB tox | TWEAK Fn14 block
CCn1cnc2c1c(=O)n(CC(=O)N1CCc3ccccc31)c(=O)n2Cc1ccccc1 | 10 | 6 | 16 | -7 | -3 | 7
COc1ccc(/C=C2\SC(=S)N(CCCC(=O)N3CCOCC3)C2=O)cc1 | 68* | -17 | -15 | 0 | -6 | 95*
CCOC(=O)N1CCN(C(=S)Nc2cccc(C)c2C)CC1 | 9 | 6 | 21 | 18 | 2 | -4
COc1ccc(C(=O)Nc2ccc(C3=NNC(=O)CC3C)cc2NC(=O)c2ccc(OC)cc2)cc1 (stereo not given) | 21 | 12 | 21 | -5 | -4 | 11
O=C(CCC1CCCC1)NCCS(=O)(=O)N1CCN(c2ccccc2F)CC1 | 5 | 6 | 20 | -3 | -8 | 15
C=CCN(CC=C)C(=S)NC(=O)/C=C/c1ccccc1 | -15 | 1 | 2 | 1 | -8 | 11
COc1ccc(NC(=O)c2cccc(N3C(=O)NC4CC3(C)Oc3ccccc34)c2)cc1 (stereo not given) | 2 | -18 | 2 | 3 | -2 | 11
Cc1cc(C)n2nc(SCC3COc4ccccc4O3)nc2n1 (stereo not given) | -81 | -43 | -121 | 1 | -9 | -44
COc1ccccc1CCC(=O)OCC(=O)Nc1ccc(S(N)(=O)=O)cc1 | 10 | 7 | 9 | 2 | 1 | 2
COCCNc1nc(NCC2CCCCC2)c2sc(-c3ccccc3)cc2n1 | 5 | 1 | 47 | 28 | -13 | 12
CCCOc1ccc(F)cc1-c1cc(C(=O)Nc2ccc(C)c(NS(C)(=O)=O)c2)[nH]n1 | 7 | 41 | 50 | -20 | 15 | 59*
O=C(Nc1ccc(NC(=O)c2ccco2)nc1)c1ccco1 | -36 | 12 | -29 | -10 | 9 | 74*
CNC(=S)N/N=C1\C(=O)c2cccc3cccc1c23 | -38 | -62 | -41 | -85 | -1 | 97*
CCOC(=O)c1c(C)[nH]c(C(=O)OCC(=O)NC2CCS(=O)(=O)C2)c1C (stereo not given) | 8 | . | 2 | -3 | 5 | 87*
CN(C)S(=O)(=O)c1ccc(NC(=O)c2cc(-c3cccs3)nc3ccccc23)cc1 | -1 | 88* | 47 | -16 | 5 | 33
COc1ccccc1-c1cc(C(F)(F)F)nc(N2CCCC2)n1 | 0 | 10 | 18 | 2 | 1 | 8
CCOC(=O)c1c(NC(=O)COc2ccccc2)sc2c1CC(C)(C)NC2(C)C | 20 | 23 | 75* | 44 | -40 | 8
COc1ccc(CN(C)C(=O)c2cc(S(=O)(=O)Nc3ccccc3F)ccc2C)c(OC)c1 | 2 | -19 | -9 | 4 | 0 | 53*
CCCCNc1nc(NCc2ccccc2)nc2ccccc12 | 7 | 55* | . | . | . | 34
O=C(c1cc(C(=O)NCCc2ccccc2)c(=O)n(CCc2ccccc2)c1)c1cc(Cl)ccc1O | 10 | 14 | 52* | 36 | -24 | 66*
O=S(=O)(Nc1nc2ccccc2s1)c1ccc(Cl)s1 | -14 | 28 | 22 | 20 | -8 | 12
COc1ccc(C(=O)N(c2c(C)cccc2C)C(COC(C)=O)COC(C)=O)cc1 | 11 | -6 | . | . | . | -7
O=C(CN1C(=O)/C(=C\c2ccc(F)cc2)Oc2ccccc21)NCc1ccco1 | 5 | -11 | 2 | -7 | -9 | -49
CC(C)C(=O)Nc1ccc(O)c(-c2csc(N)n2)c1 | -20 | -11 | 4 | -8 | -4 | -3
O=C(NCCN1CCNC1=O)C1CCC(=O)N(Cc2ccccc2F)C1 (stereo not given) | 3 | 23 | 3 | 6 | 6 | 11
SMILES | HIF-2a inh | TROY signal inh | Peg3 prom inh | CF NFkB block | KKLEB tox | TWEAK Fn14 block
CN(CCN(C)C(=O)c1[nH]cnc1C(=O)Nc1ccccc1)C(=O)c1[nH]cnc1C(=O)Nc1ccccc1 | 3 | 5 | 12 | 3 | -9 | 8
OC1(c2ccccc2)CC(c2ccccc2)c2ccccc2O1 (stereo not given) | 5 | 50* | 46 | 11 | 1 | 12
Nc1nc(Nc2ccc(Cl)cc2)nc2ccccc12 | -76 | 14 | -48 | 8 | -55* | 80*
O=C1C(SCCO)=C(SCCO)C(=O)c2ccccc21 | 97* | 32 | 100* | 72* | -6 | 76*
Cc1cc(C)cc(N(C(=O)c2nsc(Cl)c2Cl)C(C(=O)NC2CCCC2)c2ccc(O)cc2)c1 (stereo not given) | 8 | 23 | 60* | 13 | -5 | 20
O=C1c2cccc3c([N+](=O)[O-])ccc(c23)C(=O)N1c1nccs1 | 40 | 39 | 94* | -45 | 12 | -58
O=C(COC(=O)C1=COCCO1)Nc1ccccc1Oc1ccccc1 | -1 | 11 | -1 | -11 | 4 | 64*
NS(=O)(=O)c1ccc(NC(=O)c2ccc(CSc3ccccc3)o2)cc1 | 2 | -13 | 9 | 18 | -7 | 3
O=C(Nc1nc2ccccc2s1)c1ccc(N2CCCCC2)c([N+](=O)[O-])c1 | -87 | 45 | -118 | 3 | 12 | 81*
CC(C)(C)c1ccc(Oc2ccc(NC(=O)C3CC=CCC3C(=O)O)cc2)cc1 (stereo not given) | 12 | 76* | 9 | 8 | -21 | 28
Cc1ccc(N=Cc2c(O)c3ccccc3oc2=O)c(C)c1 | -196 | 55* | -44 | -1 | -8 | 57*
CCOC(=O)CNC(=O)CSc1nnc(NC(=O)c2ccc3c(c2)OCO3)s1 | -53 | -1 | -40 | -6 | -7 | 12
CCOC(=O)NN1C(=O)c2ccccc2NC1(C)C | 14 | 36 | -9 | -1 | -2 | -1
COc1cccc(CNC(=O)c2c(C)nn(-c3ccccc3)c2C)c1 | 5 | 6 | 11 | 0 | -1 | 6
CC(=O)CC1c2cc(F)ccc2C=C(c2ccsc2)N1c1ccc(C#CC2(O)CCCCC2)cc1 (stereo not given) | -10 | -13 | . | . | . | 57*
Cc1ccc(NC(=S)NC2CCN(Cc3ccccc3)CC2)cc1 | 9 | 13 | 17 | -5 | 18 | 11
NC(c1ccccc1)c1csc(NC(=O)Nc2ccc(OC(F)(F)F)cc2)n1 (stereo not given) | -1 | 9 | 105* | 22 | -7 | 8
N#CCSc1nc2sc3c(c2c(=O)n1C1CCCCC1)CCCC3 | 19 | 39 | 18 | 45 | -24 | 58*
COc1ccc(C2=NN3C(C2)c2ccccc2OC32C(=O)N(C)c3ccccc32)cc1 (stereo not given) | -194 | -28 | -223 | -16 | 23 | 25
Cc1nnc(SCc2cccc([N+](=O)[O-])c2)s1 | -65 | -25 | -52 | 6 | -3 | -16
O=C(N/N=C/c1ccc2c(c1)OCO2)c1ccc2c(c1)OCO2 | -175 | -53 | -172 | 13 | -8 | 10
CC(=O)Nc1nc(C)c(Oc2ccc(C)cc2)c(=O)[nH]1 | 23 | 0 | 9 | -4 | 6 | 7
